Among all 53,000 sequences or so, about 3,700 (7%) were called active. The full list was thinned out, with actives kept by preference. Values without a mark were called inactive.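 How the source made its calls: active means gene knockdowns whose robust z-score for IL-1 alpha signal is at least 2 or at most -2, so actives lie on both sides; inactive means the rest.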
Test: Components of the Cytosolic LPS Sensing Pathway: Gene Identification via Genome-wide siRNA Screen;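 further: robust z of the log signal after scaling to non-targeting control siRNA wells of the plate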
Conditions: RAW264.7 macrophages, IL-1a HTRF, actives lie on both sides, screened at 100 nM (by protocol), cells primed 5 h with Pam3CSK4 first
How it was run: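 Cells (RAW264.7, 1×10^4 per well) were transfected with siRNA at 100 nM and cultured 48h at 37 degrees C. Pam3CSK4 was added for 5 hours; LipidA transfection followed for 24 hour. IL-1a was then measured by HTRF.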

| Sequence | z-score |
| --- | --- |
| GCACAAUGACGCACUUACCTT against Pik3r2 | 0.693 |
| CCAAGAUACCUUUUUUGAGTT against Paox | 0.455 |
| GGACUUCUUCUAUUUCAUATT against Fam20a | -0.986 |
| GCAGUAAAUGUCCCAUCCGTT against Caskin1 | -1.28 |
| GGGUUGUUUGUCUUGUUCGTT against Rspo2 | 0.847 |
| GCCCGAUUAAAAUAAAUUGTT against Arih2 | 0.636 |
| GCUCUUCCGAUUAAUGCAGTT against Gabra6 | 2.87 (active) |
| GGUGGUGUCAACCUUAAAATT against Nrsn1 | 0.253 |
| UGCUCUUGGGUUCUUAAAUTT against Olfr1466 | -0.559 |
| GUAGAAGAUGGAAUUUUUGTT against Rpl22l1 | 0.048 |
| GCAAUUAGUAACUGAGAAUTT against Dpp10 | 0.0628 |
| AAUCUUUUCGUGAAGGCACTT against Zfp948 | 0.84 |
| GCGUGGAGUCUUCAGUCAUTT against Vhl | -0.101 |
| GGAUCCUAGCCUUUUAUCATT against Cep70 | -1.11 |
| GGUCUCUAGUGGAAAAGCATT against A430093F15Rik | -3.05 (active) |
| GGAGAAAUUCCCUUGCCACTT against Kbtbd12 | -0.0157 |
| GGAGAGAUCAUACACUUUGTT against BC048679 | 0.43 |
| GUAUAGUGUAUCUCAUCAUTT against Olfr1107 | 1.56 |
| GAUGCCCAAUGUGCAAAUGTT against Defa-rs12 | 1.06 |
| GCCGUUUUAUUCACGUGAATT against Erp27 | -1.36 |
| GCAGAUCCGAAUCAAUGAGTT against Twf2 | 0.504 |
| GGGCUAUGCAGACCUGUACTT against Cyb561 | -2.45 (active) |

| Sequence | z-score |
| --- | --- |
| UCAUCGCAACCAUCCACAGTT against Olfr530 | 0.464 |
| GGCUACAAAUCCAACUAUCTT against Ppp1r32 | 0.181 |
| GCAUAAGGACCCUUUGUCATT against Rasl10b | -1.27 |
| GGUUAAACCCUCUUCUCAUTT against Uhrf2 | -0.645 |
| CCACAGGGACAACAAACUATT against Arid3b | 0.0513 |
| GGGUUUGAACUGGUGAUUGTT against Cenpp | -0.525 |
| GCUGAUCAAAUUGGCCUGUTT against Olfr984 | -0.703 |
| GGCAGCAGCAAGUUUCUUCTT against Rbm38 | -2.31 (active) |
| GCAUGUGUCAAGAUGUCUGTT against Tec | 1.36 |
| CCUGAAGGGUCUGGCAAAATT against Zfp804a | 0.66 |
| GGCAUUCUGAAAACAACUCTT against Hvcn1 | 2.02 (active) |
| GGGUCAGUGUGGAGAGUACTT against Col13a1 | 0.679 |
| CCCUGUUGAUGAACAAAUCTT against Ddt | -0.262 |
| GGGUGAAUUCUGUCUAUGUTT against Far1 | 0.0586 |
| GGCCAUUUGGAAACUAUUATT against Anapc11 | -0.109 |
| GGCCUACGAAGUGCAAAGATT against Sipa1l3 | -0.667 |
| CGUGUAAGUUUUGAUUCUATT against Calr | 0.815 |
| GGAGAAAUGUUGUUGUCUUTT against Kcng3 | -0.327 |
| GGACUAAACAGAUUCACUATT against Rnase9 | -2.42 (active) |
| UUCAUUCAUAUGGACAGUUTT against Psg19 | 1.73 |
| GCUUUUAACAUCGAGUAAUTT against Top2b | -0.627 |
| GGAACUCAUGUGAAGCUCCTT against Ssu72 | -0.544 |

| Sequence | z-score |
| --- | --- |
| GGAUUCAGAAGCAGCAACATT against Nr1h2 | -2.29 (active) |
| GGAGAAAAAGAUCUCAGCUTT against D830039M14Rik | -0.021 |
| GGUCAAGUGCGAGAAACUCTT against Mafb | -0.016 |
| GGCUUGAAGAUGUCUAUGATT against Aptx | -2.19 (active) |
| GCUUCUGAUUAACCUCCAGTT against Olfr1390 | -1.49 |
| GGAGUUUACUGAGUUUUAGTT against Prkaca | 4.49 (active) |
| GGAGUUUUCAAAAAACAGATT against Dsc2 | -0.356 |
| GCAUGCGCCCUAAAGGAAATT against Zmynd15 | 0.687 |
| GCUACGCAAUAAGACCACATT against Lamc3 | 2.25 (active) |
| CCCAUAACAUUGGUGAUUATT against Vmn1r235 | -0.205 |
| GUUGUAUUUCUUUGUCCUCTT against Olfr1097 | 2.21 (active) |
| CGAGACUCUAUCUUUGUCCTT against St3gal3 | -0.785 |
| GGACAAGUUGUUGGACUACTT against Hltf | -1.02 |
| CCCAGAGCAUGCCAUCAACTT against Orm3 | -0.38 |
| GGACAUUUUUAUGCACAAUTT against Il1rl2 | 1.76 |
| CGUUGUAUGCUAGUACUGATT against Olfr1501 | -1.17 |
| GGCUGUUCGGGUGACUAUUTT against Il17re | -2.83 (active) |
| GGAGUUUGUCUUCUCUUUCTT against Foxf1 | 0.0377 |
| CCGAUCUGAUAUAGUAGAATT against Stk31 | 2.18 (active) |
| CCCGUUGCUUUAGAGCUCUTT against Dph2 | 0.912 |
| GCCCAUUCUAAACAAAUAATT against Ptcd1 | -0.825 |
| GCACCAGUCGAAUCCUCAATT against Gpr137 | -1.46 |

| Sequence | z-score |
| --- | --- |
| GCUUCUAGUCAACAUCCAGTT against Klf15 | 2.07 (active) |
| GGUCCAUUGCUAAAGACUGTT against Tcf19 | 0.0971 |
| CGAUAUGAAGCGAAAUAUCTT against Pmpca | 0.528 |
| GGAAGUCCAUCUCUUUUGCTT against Olfr56 | 0.213 |
| GGUGGAAUGAAAGAACAAGTT against Klhl13 | 1.74 |
| GGAUUUAUUUAUGUCUUCCTT against Slc17a1 | 0.0643 |
| GGAAGAUACUGUGGUUUAUTT against Agbl3 | 2.29 (active) |
| GCGGCUACUCAUAUAAGUCTT against Trappc8 | -0.5 |
| GGCAUAGUUGCUGUUCUCUTT against Slc9a9 | -0.871 |
| GGAUCCAGAAAGUCCAGAUTT against Nt5c3b | 0.918 |
| GGUUCUCCAAACUCUGCCATT against Arhgap1 | 2.29 (active) |
| GCCUAUCAGAAGCUGUUAATT against Eif2ak2 | 3.59 (active) |
| GGAACUCUGGAAUAAUCUGTT against St6galnac2 | 1.58 |
| GCUAUCACUUUUCAUUAGATT against G0s2 | -0.902 |
| GGACUACUCUGCCAGAUGGTT against Fam71f1 | 0.0252 |
| GGUUUCCAUAUUUGGAUCCTT against Dhx40 | 0.0331 |
| CCGCCUCGUACAUGAUAUUTT against Mrgpra2b | 0.653 |
| GGUCGUGUACUCGUUCAGUTT against Pcdh10 | 2.04 (active) |
| CCAAAAAAUCCUAUACUCUTT against Cdh8 | 1.42 |
| CAUUUACAUUCUUAUUACCTT against Olfr473 | -1.43 |
| GGUGACCAAGCAGAUAACATT against Prcc | -1.19 |
| GCUGGUGUCGGCAAAUCCUTT against Wnk1 | -0.62 |

| Sequence | z-score |
| --- | --- |
| GGAAGAUCUACAUCGUGGGTT against Klhl26 | 0.341 |
| GGCUAACUUUAGUGAGGUATT against 3110070M22Rik | 0.233 |
| GGCUUUUCAGCAGGUUUAATT against Ube2g1 | 5.04 (active) |
| GCACCUUCCAUCGGAAUGCTT against Tyw5 | -0.269 |
| GGGACUUUCGUAAUAAACCTT against Lman1 | -1.26 |
| CCAAUGCUUGUGAUAAGCCTT against Krt33a | -0.105 |
| GCCGAUUCUUCAAUGUGCGTT against Ribc1 | -0.242 |
| GCUGAAGUUUACUAUAACATT against Marco | 0.565 |
| GGUGGUCUACUUAGGUUUATT against Sc5d | 0.63 |
| CCUGAACAUAAAGUUUACUTT against Catsper4 | 0.209 |
| CCUGACAGUACCAAAAAAUTT against Pax4 | -0.599 |
| GGCAUCUUGGAGGAUUUGCTT against Cyrib | 0.719 |
| GCAUCCUUCUGAGUUGAUGTT against Tollip | -1.02 |
| GGCAAAAUAGAGAAAUACATT against Lima1 | 2.37 (active) |
| GGCUGGUUUAUUUGUGGACTT against Cemip2 | 0.574 |
| AGUCUCCAAAUGCAUUUAATT against Serpinb9g | -2.5 (active) |
| CCAGCAAAUGAGAGGUCUGTT against Olfr1024 | 0.676 |
| GGCCUAUAGGUUGGGCUCUTT against Tonsl | -2.57 (active) |
| GGUCAAGUCAAGAGUGAGATT against BC048562 | 0.2 |
| GGACCAUGAGAAAUUUAAUTT against Nr2f1 | 1.41 |

Reference: PubChem BioAssay AID1508600 (Functional Genomics Laboratory (NCATS/FGL), 2020)
